Assay in all cases: NCI-60 one-dose screen, 48 h (100 = growth as untreated, 0 = no growth, -100 = all killed)
What all share (conditions): 10 µM unless noted

In test [1] the test system is NCI-H23 lung.
Test [2] concerns NCI-H226 lung.
Test [3] relates to NCI-H322M lung.
For test [4], the system named is HOP-62 NSCLC.
Test [5] concerns NCI-H460 lung.
In test [6] the test system is NCI-H522 lung.
For test [7], the system named is A549/ATCC NSCLC.
The subject of test [8] is 786-0 renal.
The test system of test [9] is COLO 205 colon.
Test [10] relates to DU-145 prostate.
Test [11] concerns MALME-3M melanoma.
The test system of test [12] is MDA-MB-231 breast.
The test system of test [13] is RXF 393 renal.
The subject of test [14] is SF-268 CNS.
Test [15] deals with SF-295 CNS.
Test [16] deals with SF-539 CNS.
Test [17] deals with UACC-257 melanoma.
Test [18] relates to M14 melanoma.
The test system of test [19] is K-562 leukemia.

Compounds without any hit were thinned out: in the full panel of roughly 83,000, 20% have a hit.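 Note: values are percent growth. 100 is the growth of untreated cells, values between 100 and 0 indicate rising inhibition; between -100 and 0 indicates cell death.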 A number with no mark means an inactive call. The source made the active and inactive calls. The calls were made as follows: active = growth percent below 10; inactive = the rest.

On to `COc1cccc(-c2nc3sccn3c2-c2ccnc(NCCN3CCCN(C)S3(=O)=O)n2)c1`, for which the growth in test [1] was 104%; in [2], 78.9%; in test [3] it was 91.4%; in [4] it was 111%; in [5], 69.5%; in test [6] it was 95.9%. Besides, the growth is 91.7% in test [7]; 73.3% in [8]; 45.8% in test [9]; 74.2% in [10]; 39.6% in test [11]; 84.9% in test [12]. Moreover, the growth in test [13] is 74.6%; in test [14] it was 103%; in test [15], 96.8%; in test [16] it was 92.5%; in test [17] it was 84.7%; in test [18], 29.2%.
In the case of `COc1ccccc1CNCCCN1C(=O)c2ccc3c4c(ccc(c24)C1=O)C(=O)N(CCCNCCCN)C3=O`, the growth in test [1] was -63.4% (active); in test [2], 38.7%; in test [3], 1.95% (active); in [4], 11.6%; in test [5] it was -26.5% (active); in [6], -75.6% (active). In addition, the growth in [7] was 9.81% (active); in [8], 11%; in test [9], -87.8% (active); in test [10], -1.55% (active); in [11], -41.9% (active); in test [12] it was 12.2%. Also, the growth in test [13] is -36.9% (active); in [14], -0.397% (active); in test [15], 14.5%; in test [16], 8.47% (active); in test [17], -74.4% (active); in [18], -44.1% (active).
With `C=C(c1ccc(C(=O)NCCCn2ccnc2)cc1)c1cc2c(cc1C)C(C)(C)CCC2(C)C`, the growth in test [1] is 44%; in [2], 72.3%; in [3], 42.8%; in test [4], 18%; in test [5], 13.9%; in test [6], 10.2%. For the same molecule, the growth is 40.3% in [7]; -17% (active) in test [8]; 10.3% in test [9]; 34% in [10]; -1.54% (active) in test [11]; 28.7% in test [12]. The growth is 35.8% in [13]; 38.5% in test [14]; -29.6% (active) in test [15]; 2.41% (active) in [16]; 99.2% in test [17]; -76.4% (active) in test [18].
Consider `COc1cccc(-c2nc3sccn3c2-c2ccnc(NCCN3CCCNS3(=O)=O)n2)c1`, for which the growth is 99.4% in [1]; 81.4% in test [2]; 95.6% in [3]; 123% in test [4]; 68.8% in [5]; 92.2% in test [6]. The growth is 99.2% in [7]; 77.5% in test [8]; 51.5% in [9]; 79.2% in test [10]; 24.2% in [11]; 83.3% in [12]. Further, the growth in [13] is 76.7%; in [14], 94.7%; in test [15] it was 106%; in [16], 111%; in test [17], 65.4%; in test [18], 18%.
For the molecule `COc1ccc(-c2nc3c(c(-c4ccc(Cl)cc4)nn3-c3ccccc3)c(-c3ccc(O)cc3)c2C#N)cc1`, the growth in test [1] was 52.8%; in test [2], 70.6%; in test [3], 75.5%; in test [4], 57.5%; in [5], 14.1%; in test [7] it was 41.2%. Also, the growth in test [8] is 9.2% (active); in [9], 57.8%; in [10] it was 51.6%; in test [19] it was 10.8%; in [11] it was 62.6%; in test [12] it was 65.6%. Further, the growth is -12.7% (active) in test [13]; 46.1% in test [14]; -6.26% (active) in [15]; 27.6% in [16]; 65.4% in test [17]; 45.9% in test [18].
With `O=C1SCN(Cc2ccccc2)CN1Cc1ccccc1`, the growth in test [1] is 91.2%; in test [2], 96.2%; in [3], 95.3%; in test [4] it was 102%; in test [5] it was 107%; in test [7], 99.1%. Also, the growth in test [8] is 114%; in test [9] it was 116%; in test [10], 95.4%; in test [19], 46.3%; in test [11] it was 101%; in [12] it was 86.9%. Also, the growth in [13] is 108%; in [14], 96.2%; in test [15] it was 110%; in test [16], 104%; in test [17], 70.9%; in [18], 99.1%.
Consider `COc1ccc(C(=O)OC2C(OC3C(O)COC(O[C@H]4C[C@H]5[C@@H]6CC=C7C[C@@H](O)CC[C@]7(C)[C@H]6CC[C@]5(C)[C@H]4[C@H](C)C(=O)CCC(C)C)C3OC(=O)C(C)C)OCC(O)C2O)cc1` (stereo not given in full), for which the growth in test [1] is 43.1%; in test [2] it was 10.9%; in test [3], 58.6%; in test [4] it was -14.2% (active); in test [5], 0.329% (active); in test [7], 16.1%. Also, the growth was -1.64% (active) in test [8]; -47.9% (active) in test [9]; 38.4% in test [10]; -29.8% (active) in test [19]; 6.67% (active) in test [11]; 36.5% in test [12]. Also, the growth in test [13] was -59.4% (active); in test [14], -9.13% (active); in test [15], -60.5% (active); in test [16] it was -66.2% (active); in [17], -50% (active); in [18], -61.4% (active).
On to `O=C(Nc1ccc(Cl)cc1)c1cc(-c2ccc(Cl)cc2)c2sc(=O)[nH]c2n1`, for which the growth is 2.31% (active) in test [1]; 0.841% (active) in test [2]; 6.21% (active) in test [3]; -19% (active) in test [4]; -5.14% (active) in [5]; 1.59% (active) in [7]. Besides, the growth in test [8] is 6.31% (active); in test [9], -52.1% (active); in test [10], 16.5%; in test [19] it was -12.8% (active); in [11], -13.8% (active); in test [12], -30.9% (active). Further, the growth in test [13] is -3.38% (active); in [14], 14.1%; in [15], -12.5% (active); in test [16] it was 7.84% (active); in test [17], -24.9% (active); in test [18], 8.92% (active).
For `COc1cc(C)c(Cl)cc1C1=NN(c2ccc(S(N)(=O)=O)cc2)C(/C=C/c2ccccc2)C1` (stereo not given), the growth in [1] is 50.5%; in [2] it was 31.9%; in test [3], 107%; in [4] it was 59.7%; in test [5], 26.8%; in [7], 34%. The growth is 63.4% in test [8]; 38.3% in test [9]; 82.6% in [10]; 23.1% in [19]; 85.6% in [11]; 88.4% in [12]. The growth in test [13] is 58%; in test [14], 70.2%; in test [15] it was 63.7%; in test [16], 103%; in test [17], 83.4%; in test [18], 72.2%.
In the case of `CCCCCCCCCCCCCCCCCC(=O)[O][Sn]([CH2]CCC)([CH2]CCC)[CH2]CCC`, the growth in test [1] was -81.7% (active); in test [2], -74.6% (active); in test [3], -91.4% (active); in test [4] it was -89.5% (active); in test [5] it was -88.9% (active); in test [7], -84.1% (active). The growth is -100% (active) in test [8]; -80.9% (active) in test [9]; -100% (active) in test [10]; -42.8% (active) in test [19]; -85.9% (active) in [11]; -57.8% (active) in test [12]. Moreover, the growth in [13] is -98% (active); in [14], -92.8% (active); in test [15], -85.3% (active); in test [16], -81.6% (active); in [17] it was -86.1% (active); in test [18] it was -91.1% (active).
For the molecule `CC(C)(C)OC(=O)N1CCCN(CCNc2nccc(-c3c(-c4cccc(O)c4)nc4sccn34)n2)S1(=O)=O`, the growth in test [1] was 94.1%; in test [2], 91.1%; in [3], 92.6%; in [4], 115%; in [5], 91.4%; in [6], 92.4%. Besides, the growth in [7] is 101%; in [8], 87.3%; in [9], 46.2%; in test [10], 85%; in test [11] it was 17.9%; in test [12] it was 84.3%. For the same molecule, the growth in [13] was 78.5%; in test [14], 110%; in test [15], 112%; in test [16] it was 104%; in test [17] it was 62.3%; in test [18], 16.7%.
Take `CCCCCCCCCCCCCCCC1=NC(C)(C)CN1C(C)C`: the growth in [1] is 0.554% (active); in [2] it was -5.35% (active); in test [3] it was 34.6%; in [4] it was -77.4% (active); in test [5], -53.7% (active); in [6] it was -68.1% (active). Also, the growth was -57.2% (active) in [7]; -64.6% (active) in [9]; 7.67% (active) in test [10]; -50.3% (active) in [19]; -49% (active) in test [11]; -62.2% (active) in test [12]. For the same molecule, the growth in test [13] is -68.9% (active); in test [14] it was -55.2% (active); in [15] it was -48.1% (active); in test [16], -79.6% (active); in [17] it was -31.2% (active); in test [18] it was -71.4% (active).
In the case of `COc1ccc2c(c1)N(Cc1ccc(Cl)cc1)CCC2N1CCCC1=O` (stereo not given), the growth in test [1] was 52.7%; in test [2], 46.5%; in test [3], 39.9%; in test [4], 52.4%; in [5] it was 39.1%; in test [7] it was 44.4%. Besides, the growth was 48.6% in test [8]; 67.3% in test [9]; 43.9% in test [10]; 47.4% in test [19]; 39.8% in test [11]; 61.8% in test [12]. The growth is 39.4% in test [13]; 59.2% in [14]; 28.3% in [15]; 48.5% in test [16]; 63.6% in [17]; 60.9% in test [18].
Turning to `CCCNCCC(C)=O`, the growth in test [1] was 95.1%; in test [2], 108%; in test [3], 119%; in test [4] it was 106%; in test [5], 103%; in [7], 95.6%. Besides, the growth in test [8] is 110%; in [9] it was 108%; in [10] it was 122%; in test [19] it was 98.5%; in test [11] it was 121%; in test [12] it was 113%. The growth in test [13] was 127%; in test [14], 115%; in test [15], 97.1%; in test [16], 114%; in test [17], 91.7%; in [18] it was 105%.
Consider `CC(C)(C)[Si](C)(C)OC1[C@@H](O[Si](C)(C)C(C)(C)C)[C@@H](CNC(=O)NC(=O)NC(=O)CCl)O[C@H]1n1cnc2c(NC(=O)Nc3ccccc3)ncnc21` (stereo not given in full), for which the growth in [1] is -35.6% (active); in test [2], 88.2%; in [3] it was 103%; in test [4], 36.7%; in test [5], 43.5%; in test [7], 55.8%. In addition, the growth in [8] was 26.6%; in [9] it was 57.1%; in test [10], 87.5%; in [19], 47.1%; in [11], -78.7% (active); in [12] it was -28.3% (active). Moreover, the growth in test [13] was 21.9%; in test [14] it was 47.1%; in test [15], -20.6% (active); in [16], 82.7%; in test [17] it was 97.8%; in [18] it was 64.7%.

The record behind these values is PubChem BioAssay (NCI).
